Laboratory results reported in PubChem BioAssay (NCI).
Several values for one entry are separate records, joined by “and”; a condition that tells them apart may be missing. Equal values may be shown once. About 83,000 compounds went through this panel and 20% of them were active in at least one assay; those are over-represented in the sample as a whole.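 Cells were grown in 96-well plates and exposed to the test compound at a single concentration for 48 hours; results are reported as percent growth, with values below 10 considered active.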 Activity calls are given as the source filed them.

Legend:
Assay in all cases: NCI-60 one-dose screen, 48 h (100 = growth as untreated, 0 = no growth, -100 = all killed)
SR leukemia = conditions: 10 µM
RPMI-8226 leukemia = conditions: 10 µM
OVCAR-8 ovarian = conditions: 10 µM
OVCAR-5 ovarian = conditions: 10 µM
OVCAR-4 ovarian = conditions: 10 µM
SK-OV-3 ovarian = conditions: 10 µM
IGROV1 ovarian = conditions: 10 µM
OVCAR-3 ovarian = conditions: 10 µM
HS 578T breast = conditions: 10 µM
NCI/ADR-RES ovarian = conditions: 10 µM
T-47D breast = conditions: 10 µM
BT-549 breast = conditions: 10 µM
MDA-MB-435 melanoma = conditions: 10 µM
SW-620 colon = conditions: 10 µM
MCF7 breast = system: MCF7 breast
HCT-116 colon = conditions: 10 µM
HCC-2998 colon = conditions: 10 µM
KM12 colon = conditions: 10 µM

Structure (SMILES)	growth (SR leukemia)	growth (RPMI-8226 leukemia)	growth (OVCAR-8 ovarian)	growth (OVCAR-5 ovarian)	growth (OVCAR-4 ovarian)	growth (SK-OV-3 ovarian)	growth (IGROV1 ovarian)	growth (OVCAR-3 ovarian)	growth (HS 578T breast)	growth (NCI/ADR-RES ovarian)	growth (T-47D breast)	growth (BT-549 breast)	growth (MDA-MB-435 melanoma)	growth (SW-620 colon)	growth (MCF7 breast; 10 µM unless noted)	growth (HCT-116 colon)	growth (HCC-2998 colon)	growth (KM12 colon)	growth (MCF7 breast; 10 µM)	growth (MCF7 breast; 100 µM)
COc1cc(C(N)=O)cc(OC)c1OC	93.3% (inactive)	106% (inactive)	98.1% (inactive)	98.1% (inactive)	110% (inactive)	111% (inactive)	108% (inactive)	117% (inactive)	106% (inactive)	101% (inactive)	110% (inactive)	108% (inactive)	116% (inactive)	109% (inactive)	105% (inactive)	105% (inactive)	105% (inactive)	107% (inactive)		
N#CCc1ccc([N+](=O)[O-])cc1	105% (inactive)	109% (inactive)	89.5% (inactive)	119% (inactive)	111% (inactive)	101% (inactive)	135% (inactive)	117% (inactive)	98% (inactive)	106% (inactive)	98.6% (inactive)	102% (inactive)	114% (inactive)	94.5% (inactive)	89.8% (inactive)	109% (inactive)	101% (inactive)	109% (inactive)		
COC(=O)c1ccc(C(C)C)cc1	103% (inactive)	99.9% (inactive)	106% (inactive)	103% (inactive)	103% (inactive)	83.4% (inactive)	105% (inactive)	103% (inactive)	119% (inactive)	103% (inactive)	82.3% (inactive)	85.6% (inactive)	99.8% (inactive)	113% (inactive)	93.1% (inactive)	85.1% (inactive)	101% (inactive)	103% (inactive)		
CCCCC(=O)c1ccc(OC)cc1	92.2% (inactive)	99.8% (inactive)	97% (inactive)	90.5% (inactive)	116% (inactive)	111% (inactive)	101% (inactive)	114% (inactive)	95.2% (inactive)	105% (inactive)	110% (inactive)	102% (inactive)	98.7% (inactive)	101% (inactive)	97.6% (inactive)	101% (inactive)	116% (inactive)	104% (inactive)		
NC(C(=O)O)C(O)c1ccco1 (centres undefined)	112% (inactive)	101% (inactive)	103% (inactive)	108% (inactive)	114% (inactive)	107% (inactive)	124% (inactive)	117% (inactive)	107% (inactive)	112% (inactive)	98% (inactive)	109% (inactive)	107% (inactive)	102% (inactive)	95.2% (inactive)	111% (inactive)	107% (inactive)	107% (inactive)		
COc1cc2c3cc1Oc1c(OC)c(OC)cc4c1C(Cc1ccc(O)c(c1)Oc1ccc(cc1)CC3N(C)CC2)N(C)CC4 (centres undefined)																			-71% (active)	81.8% (inactive) and -100% (active)
N#CSc1cc(S(N)(=O)=O)ccc1N	116% (inactive)	109% (inactive)	102% (inactive)	107% (inactive)	108% (inactive)	108% (inactive)	106% (inactive)	113% (inactive)	115% (inactive)		104% (inactive)	98.6% (inactive)	120% (inactive)	107% (inactive)	94.5% (inactive)	102% (inactive)		107% (inactive)		
O=C(O)CCCCNC(=O)c1ccccc1	95.7% (inactive)	103% (inactive)	108% (inactive)	116% (inactive)	108% (inactive)	97.9% (inactive)	108% (inactive)		108% (inactive)	94.8% (inactive)	88.2% (inactive)	103% (inactive)	113% (inactive)	107% (inactive)	101% (inactive)	101% (inactive)	94.3% (inactive)	99% (inactive)		
C#CC(C)(O)c1ccc(Cl)cc1 (centres undefined)	96.6% (inactive)	101% (inactive)	105% (inactive)	107% (inactive)	102% (inactive)	90.3% (inactive)	111% (inactive)		106% (inactive)	92.4% (inactive)	86.1% (inactive)	105% (inactive)	110% (inactive)	109% (inactive)	97% (inactive)	96.8% (inactive)	97.8% (inactive)	105% (inactive)		
C#CC(C(C)C)N(CCO)CCCC (centres undefined)	101% (inactive)	101% (inactive)	105% (inactive)	92.4% (inactive)	101% (inactive)	106% (inactive)	115% (inactive)	111% (inactive)	102% (inactive)		100% (inactive)	112% (inactive)	98.6% (inactive)	107% (inactive)	93.9% (inactive)	104% (inactive)	111% (inactive)	109% (inactive)		
